Sampled rows, rich in hits. Any-hit rate of the full collection: about 2.2%.
HIF act = HIF pathway transcriptional activation | activation, % at 7.5 µM (by protocol) | U2OS HRE-luciferase reporter, luminescence; normalized: DMSO 0%, desferrioxamine 100% | 300,000 compounds, 0.32% hits;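 active = mean activation of at least 10% of the iron chelator positive control signal, with at least half of replicates also reaching 10%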
VLA-4 inh = inhibition in a human VLA-4 binding assay. inhibition, % (about 7 µM as worked out from the volumes in the protocol). 330,000 compounds, 0.2% hits. P13612. VLA-4 expressing cells, ligand binding flow cytometry; in the data active = inhibition above about 50%
CHT block = human CHT choline transport inhibition | B-score at 10 µM | Q9GZV3 | CHT-expressing cells, membrane potential dye, choline response; hits give low values | 310,000 compounds, 0.86% hits;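 active = B-score over 3 SD under the library average, and starting fluorescence ratio not unusually high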;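 also: choline stimulus applied at its EC90 after an EC20 pre-addition; B-score computed on integrated fluorescence ratio after choline addition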
Platelet DG rel = platelet dense granule release activity; 300,000 compounds, 0.22% hits; human platelet-rich plasma, SFLLRN dense granule ATP release, luminescence; inhibition, %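 (compounds screened at 7.5 µM in platelet-rich plasma)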;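 active = mean replicate score, as percent of positive control, at or above 50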
CHT allo act = human CHT allosteric activation; Q9GZV3; CHT-expressing cells, membrane potential dye, choline EC20; hits give high values; LV-AA mutant CHT in HEK293 cells; B-score at 10 µM; 310,000 compounds, 0.49% hits; AID 488977;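 active = initial fluorescence not abnormally high and integrated response B-score, plate-corrected, over 3 SD above library mean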
AI-2 QS modul = Vibrio harveyi AI-2 quorum sensing modulation | Vibrio harveyi JMH597 AI-2 luminescence/OD600 ratio, 9 h; hits give low values; strain lacks LuxN and CqsS sensors; 0 = neutral-control median | activity change, % at 7.5 µM | 300,000 compounds, 0.4% hits | AID 2094; in the data active = activity change below about -75%, passing the limit was not always enough;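 also: luminescence divided by OD600 gain over 9 h not by final OD600 alone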
VLA-4 mod pick = human VLA-4 allosteric modulation in cherry picked compounds; shares compounds with VLA-4 inh; U937 cells, HUTS-21 LIBS mAb binding, flow cytometry; LDV ligand present at threefold Kd; 1,300 compounds, 2% hits; inhibition, % at 6.7 µM; AID 2813; in the data active = inhibition above about 40%;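 also: 0% = ligand without compound and 100% = no ligand background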
An asterisk follows results filed as active; i = inactive; / = no result given.

SMILES | HIF act | VLA-4 inh | CHT block | Platelet DG rel | CHT allo act | AI-2 QS modul | VLA-4 mod pick
COCCN1C(=O)N[C@@H](c2cccc(F)c2)C(C(C)=O)=C1C | 0 | 28 | i | 7 | i | 20 | /
CC(C)(C)[C@@H]1C=C(C(=O)O)[C@H](c2ccc(Cl)cc2)N1S(=O)(=O)c1ccccc1 | / | 26 | / | / | / | / | 0
Nc1nc(=S)c2[nH]cnc2[nH]1 | / | 57* | i | / | i | / | -2
COc1ccc(CNC(=O)Cn2c(=O)oc3ccccc32)cc1OC | / | 97* | i | / | i | / | -11
COc1ccc(C(=O)CSc2n[nH]c(-c3ccco3)n2)cc1 | 0 | 0 | i | -2 | i | 53 | /
Oc1c(Cl)cc(Cl)cc1/C=N/Nc1ncc(Br)cn1 | 1 | 12 | i | -5 | i | 27 | /
CN(C)c1ccc(CNS(=O)(=O)c2ccc3c(c2)C(C)(C)C(=O)N3C)cc1 | 0 | 52* | i | 18 | i | 12 | -1
O=C1NCCN(C(=O)CCc2nnc(-c3ccsc3)o2)C1c1ccc(F)cc1 (centres undefined) | 0 | -7 | i | 3 | i | -8 | /
COc1ccc(CCNCC(=O)Nc2ccc(OC(F)(F)F)cc2)cc1OC | 1 | 14 | i | 3 | i | 1 | /
O=C(CCc1nc2ccccc2s1)OCC(=O)c1ccccc1 | 1 | 42 | i | 0 | i | 5 | -12
CC1CCC(NC(=O)COC(=O)c2cccnc2Cl)CC1 (centres undefined) | / | -3 | / | / | / | / | /
CCOC(=O)C(=O)NCC(c1cccs1)S(=O)(=O)c1ccc(F)cc1 (centres undefined) | -21 | 5 | i | 2 | i | 18 | /
COc1ccc(C(=O)NC(C)c2nnc(SCC(=O)Nc3nc(C)cs3)n2C)cc1 (centres undefined) | -3 | 2 | i | 5 | i | 27 | 0
Cc1cccc2sc(NNC(=O)c3ccc(S(=O)(=O)N4CCCC(C)C4)cc3)nc12 (centres undefined) | 0 | 9 | i | 0 | i | 10 | /
CCOc1cnn(-c2ccccc2)c(=O)c1Cl | 2 | 48 | i | 5 | i | 13 | -12
COc1ccccc1-c1sc2cc3c(cc2c1-c1ccc(OCCN2CCOCC2)cc1)OCO3 | / | / | / | / | / | / | 0
O=C(NC1CCCCCC1)C1CC(=O)N(c2ccc(Cl)cc2)C1 (centres undefined) | 0 | 0 | i | 11 | i | 9 | /
O=C(CSc1nnc(Cc2cc(=O)[nH]c(=O)[nH]2)n1-c1ccccc1)N1CCCCC1 | -1 | 4 | i | 3 | i | 14 | 4
CCCCc1ccc(-n2c(Cc3cccs3)n[nH]c2=S)cc1 | 0 | 55* | i | 2 | i | 35 | 4
COc1cccc(CNC(=O)Cn2c(=O)oc3ccccc32)c1OC | 0 | 38 | i | 16 | i | 18 | -5
CCn1nc(C)cc1-c1nnc(SCC(=O)Nc2ccccc2)n1CCCOC | 0 | 2 | i | 6 | i | 18 | /
C=C(C)CN(CC)C(=O)CN1C(=O)NC(C)(c2ccc3ccccc3c2)C1=O (centres undefined) | 0 | 50* | i | -2 | i | 15 | -13
COc1cccc(-n2c(Cc3cc(=O)[nH]c(=O)[nH]3)nnc2SCC(=O)N2CCC(C)CC2)c1 | 0 | 17 | i | -1 | i | 9 | 5
CCOc1ccc(-c2nnc3ccc(SCC(=O)N4CCCCC4)nn23)cc1 | 0 | 18 | i | 13 | i | 23 | -1
O=C1C2C3C=CC(CO)(O3)C2C(=O)N1c1ccccc1-c1ccccc1 (centres undefined) | / | 50* | i | / | i | / | 4
Cc1c(C(=O)NC2CCCC2)oc2ccccc12 | / | 6 | / | / | / | / | /
CCC(=O)c1cn(CC(=O)Nc2ccc(OC)cc2)c2ccccc12 | -8 | 57* | i | -11 | i | / | 8
CCn1cc(C(=O)NCCN(C)C)c(=O)c2cc(F)c(N3CCN(C)CC3)cc21 | 0 | 7 | i | -5 | i | 10 | /

High-throughput results (PubChem BioAssay)
